Results: PubChem BioAssay (Tox21)
Values without a mark were called inactive. Activity calls are given as the source filed them. The call rests on the fitted dose curve; in most records, active means well fitted curve in the direction sought with a large enough effect in the repeat runs; inconclusive means weak or mixed curves; inactive means flat fitted curve, though single readings scatter.

Assay: qHTS assay to test for compound auto fluorescence at 590 nm (red) in HEK293 cells (AID 720679)
Settings: red autofluorescence 540/590 nm; series mostly up to 91.3 µM; fluorescence, % of fluorescent control: at the top concentration
Procedure, shortened: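 Red channel, Ex/Em 540/590nm; signal expressed as equivalency to Rose Bengal sodium. HEK293, 2,000 cells/well, 10% dialyzed FBS; 23 nL compound pinned after 4-5 hr attachment; overnight 37C/5% CO2 before reading.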
On the % scale 0 is the no-effect control and ±100 the full control effect.

Structure (SMILES) | outcome | fluorescence, % of fluorescent control [%]
CC(=O)OC1CC(C)OC(C)O1 (configuration not stated) | inactive | –
CCc1ccccc1CC | inactive | –
CCNc1cccc(C)c1 | inactive | –
CC(=O)Oc1ccc(C)cc1 | inactive | –
CC(C)(Oc1ccc(CCNC(=O)c2ccc(Cl)cc2)cc1)C(=O)O | inactive | –
O=c1[nH]cnc2[nH]ncc12 | inactive | –
O=C(O)Cn1c(=O)n(Cc2ccc(Br)cc2F)c(=O)c2ccc(Cl)cc21 | – | 0.327
CC(=O)OCc1ccco1 | inactive | –
O=C(O)c1ccc(C(=O)O)c(C(=O)O)c1 | inactive | –
CC(C)CC(C)O (configuration not stated) | inactive | –
CCCCCCCCCCO | inactive | –
N[C@H](Cc1c[nH]c2ccccc12)C(=O)O | inactive | –
CCNc1ccccc1 | inactive | –
O=S(=O)(O)c1ccc(N=Nc2c(O)ccc3cc(S(=O)(=O)O)ccc23)cc1 | inactive | –
CC1(C)NC(=O)NC1=O | inactive | –
CCO[Si](CCC#N)(OCC)OCC | inactive | –
CC(O)CC(C)(C)O (configuration not stated) | inactive | –
OC1C(O)C(O)C(O)C(O)C1O (configuration not stated) | inactive | –
COc1cc(OC)c(C(=O)CCCN2CCCC2)c(OC)c1 | inactive | –
C[C@]12CCC(=O)C=C1CC[C@@H]1[C@@H]2[C@@H](O)C[C@@]2(C)[C@H]1CC[C@]2(O)C(=O)CO | inactive | –
CC(C)c1cccc(C(C)C)c1 | inactive | –
COc1ccc(CCC(C)=O)cc1 | – | 0.363
OCc1cccc(Oc2ccccc2)c1 | inactive | –
CC(C)CCCCCCCOC(=O)CCCCC(=O)OCCCCCCCC(C)C | inactive | –

Assay: qHTS assay to test for compound auto fluorescence at 535 nm (green) in HEK293 cells (AID 720680)
Settings: green autofluorescence 485/535 nm; series mostly up to 91.3 µM; fluorescence, % of fluorescein: at the top concentration

Structure (SMILES) | outcome | fluorescence, % of fluorescein [%]
C=C(C)[C@H]1CC=C(C)C(=O)C1 | inactive | –
CCNc1cccc(C)c1 | inactive | –
O=c1[nH]cnc2[nH]ncc12 | inactive | –
O=S(=O)(O)c1ccccc1 | inactive | –
O=C(O)Cn1c(=O)n(Cc2ccc(Br)cc2F)c(=O)c2ccc(Cl)cc21 | – | 0.0217
CC(=O)OCc1ccco1 | inactive | –
N#Cc1ccccc1 | inactive | –
COc1ccc(N)c(C)c1 | inactive | –
O=C(O)c1ccc(C(=O)O)c(C(=O)O)c1 | inactive | –
CCCCCCCCCCO | inactive | –
N[C@H](Cc1c[nH]c2ccccc12)C(=O)O | inactive | –
CCNc1ccccc1 | inactive | –
CC(C)=CCl | inactive | –
CN(C)CCOC(=O)COc1ccc(Cl)cc1 | inactive | –
Nc1ccc(Cl)c(N)c1 | inactive | –
OC1C(O)C(O)C(O)C(O)C1O (configuration not stated) | inactive | –
COc1cc(OC)c(C(=O)CCCN2CCCC2)c(OC)c1 | inactive | –
C[C@]12CCC(=O)C=C1CC[C@@H]1[C@@H]2[C@@H](O)C[C@@]2(C)[C@H]1CC[C@]2(O)C(=O)CO | inactive | –
CC(C)c1cccc(C(C)C)c1 | inactive | –
O=[N+]([O-])c1ccc2nc[nH]c2c1 | inactive | –
COc1ccc(C)cc1N | inactive | –
COc1ccc(CCC(C)=O)cc1 | – | 0.0835

Assay: qHTS assay to test for compound auto fluorescence at 460 nm (blue) in HEK293 cell free culture (AID 720681)
Settings: cell-free medium, autofluorescence 405/460 nm (blue); series mostly up to 91.3 µM; fluorescence, % of fluorescent control: at the top concentration
Procedure, shortened: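 Compounds were added to cell-free DMEM with 10% FBS and fluorescence read directly. The blue channel used 405 nm excitation and 460 nm emission, with triamterene as the reference fluorophore.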

Structure (SMILES) | outcome | fluorescence, % of fluorescent control [%]
CC(=O)OC1CC(C)OC(C)O1 (configuration not stated) | inactive | –
CCc1ccccc1CC | inactive | –
C=C(C)[C@H]1CC=C(C)C(=O)C1 | inactive | –
CCNc1cccc(C)c1 | inactive | –
CC(=O)Oc1ccc(C)cc1 | inactive | –
CC(C)(Oc1ccc(CCNC(=O)c2ccc(Cl)cc2)cc1)C(=O)O | inactive | –
O=c1[nH]cnc2[nH]ncc12 | inactive | –
O=S(=O)(O)c1ccccc1 | inactive | –
O=C(O)Cn1c(=O)n(Cc2ccc(Br)cc2F)c(=O)c2ccc(Cl)cc21 | – | 0.0093
CC(=O)OCc1ccco1 | inactive | –
N#Cc1ccccc1 | inactive | –
CC(=O)OCc1ccccc1 | inactive | –
COc1ccc(N)c(C)c1 | inactive | –
O=C(O)c1ccc(C(=O)O)c(C(=O)O)c1 | inactive | –
CC(C)CC(C)O (configuration not stated) | inactive | –
CCCCCCCCCCO | inactive | –
N[C@H](Cc1c[nH]c2ccccc12)C(=O)O | inactive | –
COC(=O)CCCC(=O)OC | inactive | –
CCNc1ccccc1 | inactive | –

Structure (SMILES) | outcome | fluorescence, % of fluorescent control [%]
CC(C)(C#N)c1cc(Cn2cncn2)cc(C(C)(C)C#N)c1 | inactive | –
O=S(=O)(O)c1ccc(N=Nc2c(O)ccc3cc(S(=O)(=O)O)ccc23)cc1 | inactive | –
CC1(C)NC(=O)NC1=O | inactive | –
CCO[Si](CCC#N)(OCC)OCC | inactive | –
CC(C)=CCl | inactive | –
CN(C)CCOC(=O)COc1ccc(Cl)cc1 | inactive | –
CC(O)CC(C)(C)O (configuration not stated) | inactive | –
Nc1ccc(Cl)c(N)c1 | inactive | –
OC1C(O)C(O)C(O)C(O)C1O (configuration not stated) | inactive | –
COc1cc(OC)c(C(=O)CCCN2CCCC2)c(OC)c1 | inactive | –
CC(=O)OCCOC(C)=O | inactive | –
C[C@]12CCC(=O)C=C1CC[C@@H]1[C@@H]2[C@@H](O)C[C@@]2(C)[C@H]1CC[C@]2(O)C(=O)CO | inactive | –
CC(C)c1cccc(C(C)C)c1 | inactive | –
O=[N+]([O-])c1ccc2nc[nH]c2c1 | inactive | –
COc1ccc(C)cc1N | inactive | –
COc1ccc(CCC(C)=O)cc1 | – | 0.234
CCCCCC(=O)O | inactive | –
OCc1cccc(Oc2ccccc2)c1 | inactive | –
CC(C)CCCCCCCOC(=O)CCCCC(=O)OCCCCCCCC(C)C | inactive | –

Assay: qHTS assay to test for compound auto fluorescence at 535 nm (green) in HEK293 cell free culture (AID 720682)
Settings: cell-free medium, green autofluorescence 485/535 nm, active compounds read high; series mostly up to 91.3 µM; activity change: at the top concentration
Procedure, shortened: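 DMEM + 10% FBS, cell-free; cpd or DMSO pinned in; Ex485/Em535 read; output as fluorescein-equivalent signal.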

Structure (SMILES) | outcome | activity change [%]
CC(=O)OC1CC(C)OC(C)O1 (configuration not stated) | inactive | –
CCc1ccccc1CC | inactive | –
C=C(C)[C@H]1CC=C(C)C(=O)C1 | inactive | –
CCNc1cccc(C)c1 | inactive | –
CC(=O)Oc1ccc(C)cc1 | inactive | –
CC(C)(Oc1ccc(CCNC(=O)c2ccc(Cl)cc2)cc1)C(=O)O | inactive | –
O=c1[nH]cnc2[nH]ncc12 | inactive | –
O=S(=O)(O)c1ccccc1 | inactive | –
O=C(O)Cn1c(=O)n(Cc2ccc(Br)cc2F)c(=O)c2ccc(Cl)cc21 | – | 0.118
CC(=O)OCc1ccco1 | inactive | –
N#Cc1ccccc1 | inactive | –
CC(=O)OCc1ccccc1 | inactive | –
COc1ccc(N)c(C)c1 | inactive | –
O=C(O)c1ccc(C(=O)O)c(C(=O)O)c1 | inactive | –
CC(C)CC(C)O (configuration not stated) | inactive | –
CCCCCCCCCCO | inactive | –
N[C@H](Cc1c[nH]c2ccccc12)C(=O)O | inactive | –
COC(=O)CCCC(=O)OC | inactive | –
CCNc1ccccc1 | inactive | –

Structure (SMILES) | outcome | activity change [%]
CC(C)(C#N)c1cc(Cn2cncn2)cc(C(C)(C)C#N)c1 | inactive | –
O=S(=O)(O)c1ccc(N=Nc2c(O)ccc3cc(S(=O)(=O)O)ccc23)cc1 | inactive | –
CC1(C)NC(=O)NC1=O | inactive | –
CCO[Si](CCC#N)(OCC)OCC | inactive | –
CC(C)=CCl | inactive | –
CN(C)CCOC(=O)COc1ccc(Cl)cc1 | inactive | –
CC(O)CC(C)(C)O (configuration not stated) | inactive | –
Nc1ccc(Cl)c(N)c1 | inactive | –
OC1C(O)C(O)C(O)C(O)C1O (configuration not stated) | inactive | –
COc1cc(OC)c(C(=O)CCCN2CCCC2)c(OC)c1 | inactive | –
CC(=O)OCCOC(C)=O | inactive | –
C[C@]12CCC(=O)C=C1CC[C@@H]1[C@@H]2[C@@H](O)C[C@@]2(C)[C@H]1CC[C@]2(O)C(=O)CO | inactive | –
CC(C)c1cccc(C(C)C)c1 | inactive | –
O=[N+]([O-])c1ccc2nc[nH]c2c1 | inactive | –
COc1ccc(C)cc1N | inactive | –
COc1ccc(CCC(C)=O)cc1 | – | -0.0503
CCCCCC(=O)O | inactive | –
OCc1cccc(Oc2ccccc2)c1 | inactive | –
CC(C)CCCCCCCOC(=O)CCCCC(=O)OCCCCCCCC(C)C | inactive | –
